The results in this text go back to paper PMC7862700, “An all-to-all approach to the identification of sequence-specific readers for epigenetic DNA modifications on cytosine”.

What all share (assay): DAPPL (digital affinity profiling via proximity ligation, sequencing); 10 mM Tris-HCl pH 7.5, 50 mM NaCl, 1 mM DTT, 4% glycerol, room temperature, 30 min; GST-TFs on glutathione beads, 16-mer random dsDNA library, 0.1% formaldehyde crosslink after washing; high values mean tight binding
What all share (details): protein: recombinant; tags: N-terminal GST; dsDNA, one strand shown

One assay deals with T1, FLI1 (Homo sapiens, UniProt Q01543 1-452).
T1 sequence: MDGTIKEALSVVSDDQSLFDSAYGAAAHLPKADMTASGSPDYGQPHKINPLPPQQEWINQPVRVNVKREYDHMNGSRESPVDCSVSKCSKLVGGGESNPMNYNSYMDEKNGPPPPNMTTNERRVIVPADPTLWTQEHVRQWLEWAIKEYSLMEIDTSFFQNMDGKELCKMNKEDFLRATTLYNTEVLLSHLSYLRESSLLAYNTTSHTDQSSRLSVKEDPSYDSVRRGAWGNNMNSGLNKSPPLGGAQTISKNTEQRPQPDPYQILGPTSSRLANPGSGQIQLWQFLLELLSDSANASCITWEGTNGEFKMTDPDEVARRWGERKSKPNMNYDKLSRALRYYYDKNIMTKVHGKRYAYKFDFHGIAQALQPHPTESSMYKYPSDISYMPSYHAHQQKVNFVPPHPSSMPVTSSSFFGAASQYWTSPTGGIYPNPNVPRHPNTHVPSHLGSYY
An outline of the steps: (§1)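 Pools of DNA-barcoded human transcription factors, expressed in yeast as GST fusions on glutathione beads and combined with a tag-only sample, were incubated with 200 nmole of a 16-mer random double-stranded DNA library. Incubation took 30 min at room temperature in Tris/NaCl/DTT/glycerol buffer and was followed by washing, 0.1% formaldehyde crosslinking, proximity ligation (BsaI/T4 ligase, 1 h, 37 °C), PCR amplification and sequencing on an Illumina NextSeq500. Binding signal is the ratio of a hexamer's read frequency for a factor to its frequency for the tag-only sample.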

The target in another assay is T2, ELK1 (Homo sapiens, UniProt P19419 1-428).
T2 sequence: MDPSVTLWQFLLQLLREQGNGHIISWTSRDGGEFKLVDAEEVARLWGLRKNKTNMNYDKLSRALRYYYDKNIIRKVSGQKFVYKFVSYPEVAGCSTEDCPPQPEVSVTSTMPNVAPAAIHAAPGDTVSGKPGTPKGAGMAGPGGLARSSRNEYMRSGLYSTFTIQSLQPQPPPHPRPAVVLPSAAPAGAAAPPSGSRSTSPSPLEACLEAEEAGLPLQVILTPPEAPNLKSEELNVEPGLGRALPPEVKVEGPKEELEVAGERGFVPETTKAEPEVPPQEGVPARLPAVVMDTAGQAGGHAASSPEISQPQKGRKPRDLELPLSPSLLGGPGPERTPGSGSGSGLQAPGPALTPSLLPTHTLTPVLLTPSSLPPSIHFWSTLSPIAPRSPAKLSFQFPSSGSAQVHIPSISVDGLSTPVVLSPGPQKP
An outline of the steps: as §1

A further assay deals with ELF1 (Homo sapiens, UniProt P32519 1-619). An outline of the steps:
as §1

The target in the next assay is T3, EHF (Homo sapiens, UniProt Q9NZC4 1-300).
T3 sequence: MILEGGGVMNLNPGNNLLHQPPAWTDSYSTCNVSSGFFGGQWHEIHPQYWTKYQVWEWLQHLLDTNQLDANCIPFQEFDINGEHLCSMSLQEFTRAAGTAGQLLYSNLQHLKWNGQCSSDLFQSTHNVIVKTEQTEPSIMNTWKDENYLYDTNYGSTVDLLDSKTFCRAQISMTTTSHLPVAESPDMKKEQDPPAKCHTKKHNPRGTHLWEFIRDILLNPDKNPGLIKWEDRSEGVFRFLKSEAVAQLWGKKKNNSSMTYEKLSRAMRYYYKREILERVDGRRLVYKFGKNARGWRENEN
An outline of the steps: as §1

In another assay the target is SPIB (Homo sapiens, UniProt Q01892 1-262). The procedure, abridged: as §1
Sequence of SPIB (Q01892 whole entry): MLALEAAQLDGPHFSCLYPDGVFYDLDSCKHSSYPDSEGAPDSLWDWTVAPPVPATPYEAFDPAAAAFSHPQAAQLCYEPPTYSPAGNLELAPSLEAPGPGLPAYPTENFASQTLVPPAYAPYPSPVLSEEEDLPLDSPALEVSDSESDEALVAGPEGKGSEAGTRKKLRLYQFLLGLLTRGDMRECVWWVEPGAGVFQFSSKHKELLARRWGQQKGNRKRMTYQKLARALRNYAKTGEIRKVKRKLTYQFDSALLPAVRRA
Another assay addresses T4, FEV (Homo sapiens, UniProt Q99581 1-238).
T4 sequence: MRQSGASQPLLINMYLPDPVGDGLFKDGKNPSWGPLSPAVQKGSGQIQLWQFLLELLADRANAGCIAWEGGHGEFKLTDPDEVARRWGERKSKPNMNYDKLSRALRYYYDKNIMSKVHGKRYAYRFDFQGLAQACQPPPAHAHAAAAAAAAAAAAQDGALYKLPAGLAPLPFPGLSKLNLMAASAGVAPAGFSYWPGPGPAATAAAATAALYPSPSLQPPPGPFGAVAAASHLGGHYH
The procedure, abridged:
as §1

For the next assay, the target named is ETV5 (Homo sapiens, UniProt P41161 1-510). An outline of the steps: as §1
Sequence of ETV5 (P41161 whole entry): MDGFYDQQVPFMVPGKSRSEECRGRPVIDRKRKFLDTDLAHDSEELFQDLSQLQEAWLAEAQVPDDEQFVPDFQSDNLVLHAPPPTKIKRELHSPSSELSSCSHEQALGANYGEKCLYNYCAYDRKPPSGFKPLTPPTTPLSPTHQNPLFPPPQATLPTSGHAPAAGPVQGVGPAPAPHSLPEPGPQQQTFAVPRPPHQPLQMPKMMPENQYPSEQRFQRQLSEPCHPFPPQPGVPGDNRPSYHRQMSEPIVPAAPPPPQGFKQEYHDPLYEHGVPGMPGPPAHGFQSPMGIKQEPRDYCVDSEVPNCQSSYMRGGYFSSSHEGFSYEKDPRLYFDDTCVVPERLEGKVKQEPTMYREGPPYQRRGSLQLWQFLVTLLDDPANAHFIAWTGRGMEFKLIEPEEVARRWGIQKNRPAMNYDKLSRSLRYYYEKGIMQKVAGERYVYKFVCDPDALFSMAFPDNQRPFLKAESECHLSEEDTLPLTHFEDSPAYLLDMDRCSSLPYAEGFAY
In the next assay the target is T5, SPIC (Homo sapiens, UniProt Q8N5J4 1-248).
T5 sequence: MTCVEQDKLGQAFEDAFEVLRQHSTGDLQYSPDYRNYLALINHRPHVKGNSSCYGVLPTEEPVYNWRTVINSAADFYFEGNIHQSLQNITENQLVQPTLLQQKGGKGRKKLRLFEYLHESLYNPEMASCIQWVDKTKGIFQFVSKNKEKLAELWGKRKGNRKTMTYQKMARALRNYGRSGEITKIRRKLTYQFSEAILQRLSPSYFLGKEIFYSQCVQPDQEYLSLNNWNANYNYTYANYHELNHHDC
The procedure, abridged: as §1

A further assay has as its target ELF4 (Homo sapiens, UniProt Q99607 1-663). An outline of the steps:
as §1

For a further assay, the target named is ETV1 (Homo sapiens, UniProt P50549 1-477). The procedure, abridged: as §1
Sequence of ETV1 (P50549 whole entry): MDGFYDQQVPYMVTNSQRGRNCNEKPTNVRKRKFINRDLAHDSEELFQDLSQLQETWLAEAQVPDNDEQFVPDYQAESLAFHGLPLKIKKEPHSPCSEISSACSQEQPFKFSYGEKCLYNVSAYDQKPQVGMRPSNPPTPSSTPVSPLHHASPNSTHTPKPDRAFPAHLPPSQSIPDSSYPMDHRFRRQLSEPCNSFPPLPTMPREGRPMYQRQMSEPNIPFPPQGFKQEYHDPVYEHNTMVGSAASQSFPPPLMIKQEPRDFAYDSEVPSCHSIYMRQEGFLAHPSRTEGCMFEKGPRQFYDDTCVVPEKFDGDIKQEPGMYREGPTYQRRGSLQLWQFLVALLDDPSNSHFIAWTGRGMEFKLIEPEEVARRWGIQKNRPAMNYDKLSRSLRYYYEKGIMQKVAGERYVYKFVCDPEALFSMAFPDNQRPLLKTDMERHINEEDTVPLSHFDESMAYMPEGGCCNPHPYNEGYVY
The target in a further assay is T6, ERF (Homo sapiens, UniProt P50548 1-548).
T6 sequence: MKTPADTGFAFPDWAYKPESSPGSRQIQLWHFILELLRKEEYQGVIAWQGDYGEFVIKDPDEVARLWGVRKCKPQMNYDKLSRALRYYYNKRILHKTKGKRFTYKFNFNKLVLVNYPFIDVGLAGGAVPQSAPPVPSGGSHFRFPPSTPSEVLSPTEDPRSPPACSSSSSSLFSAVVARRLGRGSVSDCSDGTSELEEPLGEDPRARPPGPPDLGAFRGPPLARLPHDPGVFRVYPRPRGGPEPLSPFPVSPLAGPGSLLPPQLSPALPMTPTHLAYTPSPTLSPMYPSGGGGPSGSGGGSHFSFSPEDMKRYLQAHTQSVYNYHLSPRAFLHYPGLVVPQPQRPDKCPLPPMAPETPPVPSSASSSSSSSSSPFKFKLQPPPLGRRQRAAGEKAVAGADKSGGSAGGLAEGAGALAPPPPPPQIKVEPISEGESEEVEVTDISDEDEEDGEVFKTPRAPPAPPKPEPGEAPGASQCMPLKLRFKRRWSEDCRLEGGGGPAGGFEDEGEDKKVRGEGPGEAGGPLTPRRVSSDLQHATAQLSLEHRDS
An outline of the steps:
as §1

The target in a further assay is T7, ETV3L (Homo sapiens, UniProt Q6ZN32 1-361).
T7 sequence: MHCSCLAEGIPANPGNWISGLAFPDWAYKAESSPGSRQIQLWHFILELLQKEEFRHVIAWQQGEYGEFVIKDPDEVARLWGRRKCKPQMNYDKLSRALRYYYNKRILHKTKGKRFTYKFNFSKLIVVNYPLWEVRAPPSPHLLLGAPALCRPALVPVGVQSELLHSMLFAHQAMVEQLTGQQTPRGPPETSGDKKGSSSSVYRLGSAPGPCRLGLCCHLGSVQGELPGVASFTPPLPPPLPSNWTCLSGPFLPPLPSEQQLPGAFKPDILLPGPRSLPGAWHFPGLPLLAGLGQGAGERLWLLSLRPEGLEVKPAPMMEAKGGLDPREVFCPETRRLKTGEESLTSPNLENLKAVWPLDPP
The procedure, abridged:
as §1

The next assay addresses T8, ETS2 (Homo sapiens, UniProt P15036 1-469).
T8 sequence: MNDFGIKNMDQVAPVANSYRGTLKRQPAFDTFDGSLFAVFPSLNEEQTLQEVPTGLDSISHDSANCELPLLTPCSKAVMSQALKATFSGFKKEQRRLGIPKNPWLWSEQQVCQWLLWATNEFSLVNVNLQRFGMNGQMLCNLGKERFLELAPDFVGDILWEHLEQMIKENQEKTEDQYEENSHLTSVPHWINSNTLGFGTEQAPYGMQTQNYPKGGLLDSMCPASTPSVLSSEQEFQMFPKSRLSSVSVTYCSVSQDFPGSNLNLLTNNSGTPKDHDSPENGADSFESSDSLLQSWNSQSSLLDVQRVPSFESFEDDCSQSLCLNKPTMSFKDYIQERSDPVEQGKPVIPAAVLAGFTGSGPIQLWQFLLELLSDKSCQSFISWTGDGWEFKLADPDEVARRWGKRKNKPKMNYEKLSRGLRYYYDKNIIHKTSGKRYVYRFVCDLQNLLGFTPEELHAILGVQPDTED
An outline of the steps:
as §1

The target in another assay is T9, ELF5 (Homo sapiens, UniProt Q9UKW6-2 1-255).
T9 sequence: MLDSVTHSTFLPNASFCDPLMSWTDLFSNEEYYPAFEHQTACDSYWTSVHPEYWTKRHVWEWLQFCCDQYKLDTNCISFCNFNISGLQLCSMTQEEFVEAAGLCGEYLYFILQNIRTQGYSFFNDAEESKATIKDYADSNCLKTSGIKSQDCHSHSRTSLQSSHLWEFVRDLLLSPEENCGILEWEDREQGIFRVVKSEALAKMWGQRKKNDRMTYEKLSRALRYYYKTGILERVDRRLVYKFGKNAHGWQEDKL
An outline of the steps:
as §1

For a further assay, the target named is T10, ETV3 (Homo sapiens, UniProt P41162-2 1-143).
T10 sequence: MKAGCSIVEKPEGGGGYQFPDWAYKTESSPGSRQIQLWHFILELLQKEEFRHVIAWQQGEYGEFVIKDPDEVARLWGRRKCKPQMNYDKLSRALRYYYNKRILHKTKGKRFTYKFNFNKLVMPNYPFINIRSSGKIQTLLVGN
The procedure, abridged:
as §1

For the next assay, the target named is ETV6 (Homo sapiens, UniProt P41212 1-452). An outline of the steps:
as §1

Sequence of ELF1 (P32519 whole entry): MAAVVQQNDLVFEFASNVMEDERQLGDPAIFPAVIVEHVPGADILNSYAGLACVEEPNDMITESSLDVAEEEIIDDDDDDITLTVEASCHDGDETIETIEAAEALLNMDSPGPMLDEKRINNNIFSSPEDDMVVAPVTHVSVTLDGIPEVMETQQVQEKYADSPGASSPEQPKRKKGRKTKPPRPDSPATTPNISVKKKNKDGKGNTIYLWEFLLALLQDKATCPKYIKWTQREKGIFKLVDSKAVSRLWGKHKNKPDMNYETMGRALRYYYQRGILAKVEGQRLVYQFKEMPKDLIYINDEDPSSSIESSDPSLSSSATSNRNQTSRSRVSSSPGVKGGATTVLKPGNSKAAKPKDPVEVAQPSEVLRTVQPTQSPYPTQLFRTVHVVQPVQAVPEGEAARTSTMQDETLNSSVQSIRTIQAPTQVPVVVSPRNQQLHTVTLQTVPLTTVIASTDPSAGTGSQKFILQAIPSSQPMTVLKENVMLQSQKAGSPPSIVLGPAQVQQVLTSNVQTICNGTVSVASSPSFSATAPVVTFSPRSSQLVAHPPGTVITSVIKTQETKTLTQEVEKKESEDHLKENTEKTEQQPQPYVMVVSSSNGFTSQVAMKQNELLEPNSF
Sequence of ETV6 (P41212 whole entry): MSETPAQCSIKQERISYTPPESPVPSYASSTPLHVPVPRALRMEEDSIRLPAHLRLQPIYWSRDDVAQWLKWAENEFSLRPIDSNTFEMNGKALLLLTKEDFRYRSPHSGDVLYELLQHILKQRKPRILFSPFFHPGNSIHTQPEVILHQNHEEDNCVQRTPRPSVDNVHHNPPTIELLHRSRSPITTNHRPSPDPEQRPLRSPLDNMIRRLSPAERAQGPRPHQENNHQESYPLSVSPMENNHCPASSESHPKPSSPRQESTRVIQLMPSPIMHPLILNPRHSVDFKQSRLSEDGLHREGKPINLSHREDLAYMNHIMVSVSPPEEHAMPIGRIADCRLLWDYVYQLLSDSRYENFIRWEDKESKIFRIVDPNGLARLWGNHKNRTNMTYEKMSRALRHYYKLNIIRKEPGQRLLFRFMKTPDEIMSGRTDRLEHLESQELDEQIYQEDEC
Sequence of ELF4 (Q99607 whole entry): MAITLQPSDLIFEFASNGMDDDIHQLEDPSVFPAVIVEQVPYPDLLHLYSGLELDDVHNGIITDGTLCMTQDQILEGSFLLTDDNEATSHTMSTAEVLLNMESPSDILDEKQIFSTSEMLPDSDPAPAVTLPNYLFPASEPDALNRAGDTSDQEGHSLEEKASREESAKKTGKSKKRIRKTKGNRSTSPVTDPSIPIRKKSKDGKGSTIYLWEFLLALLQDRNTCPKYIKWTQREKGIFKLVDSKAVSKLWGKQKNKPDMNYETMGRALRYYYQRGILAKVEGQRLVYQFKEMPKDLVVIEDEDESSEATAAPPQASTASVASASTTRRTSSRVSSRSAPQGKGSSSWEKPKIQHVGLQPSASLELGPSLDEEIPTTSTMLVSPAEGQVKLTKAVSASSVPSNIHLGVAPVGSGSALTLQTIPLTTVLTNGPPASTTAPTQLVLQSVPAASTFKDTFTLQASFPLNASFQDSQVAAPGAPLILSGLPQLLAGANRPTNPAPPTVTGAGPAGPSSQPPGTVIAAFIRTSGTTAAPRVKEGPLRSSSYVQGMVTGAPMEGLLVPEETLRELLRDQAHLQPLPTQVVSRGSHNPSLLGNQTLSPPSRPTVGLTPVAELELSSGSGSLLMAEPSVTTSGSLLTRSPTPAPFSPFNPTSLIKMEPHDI

In the case of ACCACA, the binding signal was 1.05 fold enrichment (6-mer frequency, TF over GST control) in the assay with FLI1; 1.1 fold enrichment (6-mer frequency, TF over GST control) in the assay with ELK1; 1.08 fold enrichment (6-mer frequency, TF over GST control) in the assay with ELF1; 1.11 fold enrichment (6-mer frequency, TF over GST control) in the assay with EHF; 1.04 fold enrichment (6-mer frequency, TF over GST control) with SPIB; 1.05 fold enrichment (6-mer frequency, TF over GST control) with FEV. In addition, the binding signal is 1.03 fold enrichment (6-mer frequency, TF over GST control) in the assay with ETV5; 1.1 fold enrichment (6-mer frequency, TF over GST control) with SPIC; 1.11 fold enrichment (6-mer frequency, TF over GST control) in the assay with ELF4; 1.09 fold enrichment (6-mer frequency, TF over GST control) in the assay with ETV1; 1.05 fold enrichment (6-mer frequency, TF over GST control) in the assay with ERF; 1.16 fold enrichment (6-mer frequency, TF over GST control) in the assay with ETV3L. For the same sequence, the binding signal with ETS2 was 1.06 fold enrichment (6-mer frequency, TF over GST control); in the assay with ELF5 it was 1.09 fold enrichment (6-mer frequency, TF over GST control); in the assay with ETV3, 1.02 fold enrichment (6-mer frequency, TF over GST control); with ETV6 it was 1.08 fold enrichment (6-mer frequency, TF over GST control).
